Common to all, as to experiment: DAPPL (digital affinity profiling via proximity ligation, sequencing); 10 mM Tris-HCl pH 7.5, 50 mM NaCl, 1 mM DTT, 4% glycerol, room temperature, 30 min; GST-TFs on glutathione beads, 16-mer random dsDNA library, 0.1% formaldehyde crosslink after washing; high values mean tight binding
One test concerns the target T1, FLI1 (Homo sapiens, UniProt Q01543 1-452).
T1 sequence: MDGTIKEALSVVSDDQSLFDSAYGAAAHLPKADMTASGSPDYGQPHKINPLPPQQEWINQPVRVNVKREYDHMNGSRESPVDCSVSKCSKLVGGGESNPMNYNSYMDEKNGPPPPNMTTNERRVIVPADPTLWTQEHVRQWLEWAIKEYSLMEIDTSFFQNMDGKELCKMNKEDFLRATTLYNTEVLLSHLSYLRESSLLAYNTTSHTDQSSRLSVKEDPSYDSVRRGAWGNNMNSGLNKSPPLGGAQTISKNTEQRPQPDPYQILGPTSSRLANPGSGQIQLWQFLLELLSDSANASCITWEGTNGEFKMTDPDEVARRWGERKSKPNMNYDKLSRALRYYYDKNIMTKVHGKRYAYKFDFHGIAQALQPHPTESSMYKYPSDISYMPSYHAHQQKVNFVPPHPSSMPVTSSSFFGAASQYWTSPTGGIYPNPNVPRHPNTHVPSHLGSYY
Particulars: protein: recombinant; tags: N-terminal GST; dsDNA, one strand shown. The method, boiled down:
(§1)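 In yeast, human transcription factors were expressed with a GST fusion, then pulled down on glutathione beads and given DNA barcodes. Pooled with a tag-only sample, they were exposed to 200 nmole of a 16-mer random double-stranded DNA library (Tris/NaCl/DTT/glycerol buffer, room temperature, 30 min), washed, crosslinked with 0.1% formaldehyde, proximity-ligated using BsaI/T4 ligase for 1 h at 37 °C, PCR-amplified and read on an Illumina NextSeq500. Each hexamer's frequency of reads for a factor, divided by the matching frequency for the tag-only sample, gives the binding signal.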

The target of another test is T2, ELK1 (Homo sapiens, UniProt P19419 1-428).
T2 sequence: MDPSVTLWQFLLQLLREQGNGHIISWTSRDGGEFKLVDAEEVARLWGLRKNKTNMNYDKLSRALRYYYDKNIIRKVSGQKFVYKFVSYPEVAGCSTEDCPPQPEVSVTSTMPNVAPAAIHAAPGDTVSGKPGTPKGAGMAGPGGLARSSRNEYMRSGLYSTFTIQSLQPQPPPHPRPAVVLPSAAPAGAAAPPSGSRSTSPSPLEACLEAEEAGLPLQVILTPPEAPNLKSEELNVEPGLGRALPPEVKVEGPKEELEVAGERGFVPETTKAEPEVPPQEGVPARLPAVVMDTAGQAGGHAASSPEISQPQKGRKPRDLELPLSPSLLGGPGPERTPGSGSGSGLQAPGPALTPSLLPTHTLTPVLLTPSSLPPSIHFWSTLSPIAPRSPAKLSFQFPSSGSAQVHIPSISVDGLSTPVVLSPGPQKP
The following applies: protein: recombinant; tags: N-terminal GST; dsDNA, one strand shown. Put shortly: as §1

The next test has as its target T3, GABPA (Homo sapiens, UniProt Q06546 1-454).
T3 sequence: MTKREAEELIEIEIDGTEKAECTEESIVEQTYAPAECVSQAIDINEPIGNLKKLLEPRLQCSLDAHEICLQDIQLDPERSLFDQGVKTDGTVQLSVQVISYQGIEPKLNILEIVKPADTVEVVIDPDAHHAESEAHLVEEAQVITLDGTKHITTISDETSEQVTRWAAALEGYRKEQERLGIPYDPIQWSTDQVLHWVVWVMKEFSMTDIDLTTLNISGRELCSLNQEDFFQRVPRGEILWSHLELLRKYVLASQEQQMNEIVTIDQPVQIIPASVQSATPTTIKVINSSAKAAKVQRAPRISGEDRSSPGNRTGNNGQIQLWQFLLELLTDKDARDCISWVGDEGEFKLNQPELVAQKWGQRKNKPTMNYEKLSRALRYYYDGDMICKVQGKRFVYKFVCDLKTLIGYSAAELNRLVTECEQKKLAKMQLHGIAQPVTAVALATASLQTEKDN
The following applies: protein: recombinant; tags: N-terminal GST; dsDNA, one strand shown. The method, boiled down: as §1

Another test addresses T4, ERG (Homo sapiens, UniProt P11308 1-479).
T4 sequence: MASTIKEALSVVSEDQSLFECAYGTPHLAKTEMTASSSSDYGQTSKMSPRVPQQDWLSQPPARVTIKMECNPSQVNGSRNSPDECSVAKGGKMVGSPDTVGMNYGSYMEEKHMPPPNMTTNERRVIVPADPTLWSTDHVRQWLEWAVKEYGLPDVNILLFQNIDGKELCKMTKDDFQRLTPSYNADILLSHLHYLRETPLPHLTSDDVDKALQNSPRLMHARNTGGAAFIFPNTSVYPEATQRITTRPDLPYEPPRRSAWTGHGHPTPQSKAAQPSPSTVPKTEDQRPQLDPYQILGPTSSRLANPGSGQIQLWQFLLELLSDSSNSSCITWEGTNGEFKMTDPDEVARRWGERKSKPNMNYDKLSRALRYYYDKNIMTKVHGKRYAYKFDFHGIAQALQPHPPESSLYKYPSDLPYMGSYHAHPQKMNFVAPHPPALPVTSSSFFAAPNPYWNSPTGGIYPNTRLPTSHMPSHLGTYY
Particulars: protein: recombinant; tags: N-terminal GST; dsDNA, one strand shown. Put shortly: as §1

A further test addresses ELF1 (Homo sapiens, UniProt P32519 1-619). The following applies: protein: recombinant; tags: N-terminal GST; dsDNA, one strand shown. The method, boiled down:
as §1

A further test concerns the target T5, EHF (Homo sapiens, UniProt Q9NZC4 1-300).
T5 sequence: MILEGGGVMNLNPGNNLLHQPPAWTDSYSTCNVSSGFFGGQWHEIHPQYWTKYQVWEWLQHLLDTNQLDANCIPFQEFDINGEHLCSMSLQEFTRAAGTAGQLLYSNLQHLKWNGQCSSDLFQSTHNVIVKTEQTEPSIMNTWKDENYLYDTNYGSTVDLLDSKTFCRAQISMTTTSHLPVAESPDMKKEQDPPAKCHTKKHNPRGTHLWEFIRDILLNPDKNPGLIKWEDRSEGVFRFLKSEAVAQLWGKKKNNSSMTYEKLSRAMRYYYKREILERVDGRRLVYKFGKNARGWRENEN
The following applies: protein: recombinant; tags: N-terminal GST; dsDNA, one strand shown. Put shortly:
as §1

A further test addresses SPI1 (Homo sapiens, UniProt P17947 1-270). Particulars: protein: recombinant; tags: N-terminal GST; dsDNA, one strand shown. The method, boiled down:
as §1

For the next test, the target named is SPIB (Homo sapiens, UniProt Q01892 1-262). Particulars: protein: recombinant; tags: N-terminal GST; dsDNA, one strand shown. The method, boiled down:
as §1

The target in another test is T6, ELK3 (Homo sapiens, UniProt P41970 1-407).
T6 sequence: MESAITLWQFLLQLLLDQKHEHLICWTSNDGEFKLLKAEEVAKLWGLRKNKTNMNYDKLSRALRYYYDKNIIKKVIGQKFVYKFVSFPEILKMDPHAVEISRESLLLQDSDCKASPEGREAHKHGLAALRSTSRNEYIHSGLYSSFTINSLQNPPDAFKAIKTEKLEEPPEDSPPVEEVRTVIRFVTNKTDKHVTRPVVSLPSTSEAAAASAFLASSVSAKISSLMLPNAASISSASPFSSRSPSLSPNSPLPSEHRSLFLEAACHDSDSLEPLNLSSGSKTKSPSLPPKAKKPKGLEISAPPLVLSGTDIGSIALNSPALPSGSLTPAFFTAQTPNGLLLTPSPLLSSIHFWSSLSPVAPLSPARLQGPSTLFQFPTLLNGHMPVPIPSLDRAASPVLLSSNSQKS
The following applies: protein: recombinant; tags: N-terminal GST; dsDNA, one strand shown. Put shortly:
as §1

Another test deals with T7, FEV (Homo sapiens, UniProt Q99581 1-238).
T7 sequence: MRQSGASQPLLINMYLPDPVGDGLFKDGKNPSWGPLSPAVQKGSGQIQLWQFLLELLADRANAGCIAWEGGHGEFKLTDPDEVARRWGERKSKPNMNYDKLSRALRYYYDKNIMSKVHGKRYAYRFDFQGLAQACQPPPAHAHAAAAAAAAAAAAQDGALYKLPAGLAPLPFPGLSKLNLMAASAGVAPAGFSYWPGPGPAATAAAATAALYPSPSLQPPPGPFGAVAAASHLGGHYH
Particulars: protein: recombinant; tags: N-terminal GST; dsDNA, one strand shown. Put shortly: as §1

A further test concerns the target ETV5 (Homo sapiens, UniProt P41161 1-510). Particulars: protein: recombinant; tags: N-terminal GST; dsDNA, one strand shown. The method, boiled down: as §1
The next test has as its target HSF1 (Homo sapiens, UniProt Q00613 1-529). Particulars: protein: recombinant; tags: N-terminal GST; chain copies: 3; dsDNA, one strand shown. The method, boiled down: as §1
For a further test, the target named is T8, SPIC (Homo sapiens, UniProt Q8N5J4 1-248).
T8 sequence: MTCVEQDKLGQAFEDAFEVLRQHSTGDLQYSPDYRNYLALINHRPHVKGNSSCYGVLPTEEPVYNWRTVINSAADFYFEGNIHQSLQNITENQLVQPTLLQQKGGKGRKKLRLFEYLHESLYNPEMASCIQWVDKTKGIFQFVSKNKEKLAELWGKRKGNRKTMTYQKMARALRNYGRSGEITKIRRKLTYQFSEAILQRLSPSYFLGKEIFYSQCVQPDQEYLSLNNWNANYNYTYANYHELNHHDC
The following applies: protein: recombinant; tags: N-terminal GST; dsDNA, one strand shown. Put shortly: as §1

Another test addresses ELF4 (Homo sapiens, UniProt Q99607 1-663). The following applies: protein: recombinant; tags: N-terminal GST; dsDNA, one strand shown. Put shortly: as §1
Another test addresses T9, ELK4 (Homo sapiens, UniProt P28324-2 1-405).
T9 sequence: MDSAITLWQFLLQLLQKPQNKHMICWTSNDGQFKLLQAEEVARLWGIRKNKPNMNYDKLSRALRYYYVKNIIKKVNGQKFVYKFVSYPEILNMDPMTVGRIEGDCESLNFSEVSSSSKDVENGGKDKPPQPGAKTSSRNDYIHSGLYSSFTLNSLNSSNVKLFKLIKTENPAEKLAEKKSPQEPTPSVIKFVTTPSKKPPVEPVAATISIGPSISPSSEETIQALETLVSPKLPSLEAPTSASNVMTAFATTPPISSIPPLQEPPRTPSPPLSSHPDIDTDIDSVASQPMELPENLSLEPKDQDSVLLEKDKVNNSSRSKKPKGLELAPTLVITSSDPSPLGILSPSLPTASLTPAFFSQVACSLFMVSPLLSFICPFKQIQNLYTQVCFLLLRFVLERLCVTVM
The following applies: protein: recombinant; tags: N-terminal GST; dsDNA, one strand shown. The method, boiled down: as §1

Another test has as its target T10, ETV2 (Homo sapiens, UniProt O00321 1-342).
T10 sequence: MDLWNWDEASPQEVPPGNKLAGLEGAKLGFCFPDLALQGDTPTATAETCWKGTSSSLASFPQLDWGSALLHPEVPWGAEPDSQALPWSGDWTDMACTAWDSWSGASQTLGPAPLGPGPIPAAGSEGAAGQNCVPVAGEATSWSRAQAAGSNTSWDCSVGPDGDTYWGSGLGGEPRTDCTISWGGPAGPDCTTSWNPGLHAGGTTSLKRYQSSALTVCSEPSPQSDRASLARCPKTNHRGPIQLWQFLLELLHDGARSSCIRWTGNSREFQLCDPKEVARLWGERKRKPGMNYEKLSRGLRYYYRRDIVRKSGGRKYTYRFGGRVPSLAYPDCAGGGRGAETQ
The following applies: protein: recombinant; tags: N-terminal GST; dsDNA, one strand shown. Put shortly:
as §1

The target of another test is T11, ELF3 (Homo sapiens, UniProt P78545 1-371).
T11 sequence: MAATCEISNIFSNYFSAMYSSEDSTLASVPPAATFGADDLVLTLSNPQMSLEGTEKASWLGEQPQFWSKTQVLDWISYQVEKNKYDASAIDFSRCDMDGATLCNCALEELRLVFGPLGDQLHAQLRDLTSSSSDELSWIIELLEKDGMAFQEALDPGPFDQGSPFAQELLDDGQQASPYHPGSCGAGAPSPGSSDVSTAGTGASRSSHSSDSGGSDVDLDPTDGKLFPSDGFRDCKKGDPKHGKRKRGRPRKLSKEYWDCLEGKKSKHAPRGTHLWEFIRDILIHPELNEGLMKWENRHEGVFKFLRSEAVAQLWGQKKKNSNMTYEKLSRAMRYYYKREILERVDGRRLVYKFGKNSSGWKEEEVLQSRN
The following applies: protein: recombinant; tags: N-terminal GST; dsDNA, one strand shown. Put shortly: as §1

The next test addresses CRX (Homo sapiens, UniProt O43186 1-299). The following applies: protein: recombinant; tags: N-terminal GST; dsDNA, one strand shown. The method, boiled down: as §1
A further test deals with ETV1 (Homo sapiens, UniProt P50549 1-477). Particulars: protein: recombinant; tags: N-terminal GST; dsDNA, one strand shown. Put shortly:
as §1

ETV1, sequence (P50549 whole entry): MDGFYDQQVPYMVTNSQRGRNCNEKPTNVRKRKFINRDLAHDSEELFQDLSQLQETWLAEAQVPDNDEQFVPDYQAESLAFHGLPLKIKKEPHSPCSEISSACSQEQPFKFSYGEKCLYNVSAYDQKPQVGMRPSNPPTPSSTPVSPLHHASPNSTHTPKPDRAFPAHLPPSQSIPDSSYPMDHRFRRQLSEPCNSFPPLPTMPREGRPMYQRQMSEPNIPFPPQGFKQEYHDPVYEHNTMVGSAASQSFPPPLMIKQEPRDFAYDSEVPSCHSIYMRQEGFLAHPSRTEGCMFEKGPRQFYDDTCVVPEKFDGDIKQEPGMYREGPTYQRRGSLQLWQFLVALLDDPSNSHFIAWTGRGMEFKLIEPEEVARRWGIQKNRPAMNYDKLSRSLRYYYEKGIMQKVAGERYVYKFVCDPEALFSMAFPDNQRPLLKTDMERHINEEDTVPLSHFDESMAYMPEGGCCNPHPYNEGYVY
ELF1, sequence (P32519 whole entry): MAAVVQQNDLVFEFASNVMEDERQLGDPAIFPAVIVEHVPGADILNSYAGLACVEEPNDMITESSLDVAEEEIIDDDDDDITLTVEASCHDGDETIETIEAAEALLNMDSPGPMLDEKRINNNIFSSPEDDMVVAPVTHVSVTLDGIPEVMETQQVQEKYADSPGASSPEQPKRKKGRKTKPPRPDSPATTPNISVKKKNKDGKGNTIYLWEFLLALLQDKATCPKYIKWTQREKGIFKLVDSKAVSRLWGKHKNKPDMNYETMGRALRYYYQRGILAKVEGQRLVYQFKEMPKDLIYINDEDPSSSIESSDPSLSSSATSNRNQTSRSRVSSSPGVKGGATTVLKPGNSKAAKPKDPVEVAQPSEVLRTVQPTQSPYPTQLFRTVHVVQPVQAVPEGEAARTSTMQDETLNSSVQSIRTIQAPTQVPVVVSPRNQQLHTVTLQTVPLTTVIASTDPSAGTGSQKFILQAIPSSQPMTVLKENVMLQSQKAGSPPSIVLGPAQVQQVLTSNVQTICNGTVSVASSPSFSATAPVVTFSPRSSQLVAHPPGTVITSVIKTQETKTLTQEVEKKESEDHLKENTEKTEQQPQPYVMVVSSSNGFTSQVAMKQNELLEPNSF
ETV5, sequence (P41161 whole entry): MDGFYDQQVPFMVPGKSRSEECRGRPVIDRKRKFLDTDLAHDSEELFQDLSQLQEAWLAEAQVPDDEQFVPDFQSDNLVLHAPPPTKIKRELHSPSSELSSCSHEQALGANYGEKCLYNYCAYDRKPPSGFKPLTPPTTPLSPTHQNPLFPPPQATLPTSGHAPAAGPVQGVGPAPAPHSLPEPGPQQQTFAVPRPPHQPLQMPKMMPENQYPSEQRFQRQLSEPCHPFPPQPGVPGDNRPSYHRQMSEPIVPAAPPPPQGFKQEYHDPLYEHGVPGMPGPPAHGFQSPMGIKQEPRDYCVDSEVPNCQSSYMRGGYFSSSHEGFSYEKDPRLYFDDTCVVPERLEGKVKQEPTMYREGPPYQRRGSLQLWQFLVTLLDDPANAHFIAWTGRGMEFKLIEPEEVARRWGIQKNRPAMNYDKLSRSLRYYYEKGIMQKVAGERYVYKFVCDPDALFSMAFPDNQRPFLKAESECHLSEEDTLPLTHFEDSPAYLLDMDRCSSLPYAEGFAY
CRX, sequence (O43186 whole entry): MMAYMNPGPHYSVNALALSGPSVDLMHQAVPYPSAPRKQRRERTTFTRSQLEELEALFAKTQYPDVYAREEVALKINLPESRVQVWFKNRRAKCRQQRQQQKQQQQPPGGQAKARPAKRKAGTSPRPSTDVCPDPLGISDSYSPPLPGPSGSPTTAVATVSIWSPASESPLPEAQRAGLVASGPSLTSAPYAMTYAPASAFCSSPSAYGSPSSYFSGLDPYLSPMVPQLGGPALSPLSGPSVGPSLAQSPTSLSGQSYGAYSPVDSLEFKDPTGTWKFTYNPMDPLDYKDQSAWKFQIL
ELF4, sequence (Q99607 whole entry): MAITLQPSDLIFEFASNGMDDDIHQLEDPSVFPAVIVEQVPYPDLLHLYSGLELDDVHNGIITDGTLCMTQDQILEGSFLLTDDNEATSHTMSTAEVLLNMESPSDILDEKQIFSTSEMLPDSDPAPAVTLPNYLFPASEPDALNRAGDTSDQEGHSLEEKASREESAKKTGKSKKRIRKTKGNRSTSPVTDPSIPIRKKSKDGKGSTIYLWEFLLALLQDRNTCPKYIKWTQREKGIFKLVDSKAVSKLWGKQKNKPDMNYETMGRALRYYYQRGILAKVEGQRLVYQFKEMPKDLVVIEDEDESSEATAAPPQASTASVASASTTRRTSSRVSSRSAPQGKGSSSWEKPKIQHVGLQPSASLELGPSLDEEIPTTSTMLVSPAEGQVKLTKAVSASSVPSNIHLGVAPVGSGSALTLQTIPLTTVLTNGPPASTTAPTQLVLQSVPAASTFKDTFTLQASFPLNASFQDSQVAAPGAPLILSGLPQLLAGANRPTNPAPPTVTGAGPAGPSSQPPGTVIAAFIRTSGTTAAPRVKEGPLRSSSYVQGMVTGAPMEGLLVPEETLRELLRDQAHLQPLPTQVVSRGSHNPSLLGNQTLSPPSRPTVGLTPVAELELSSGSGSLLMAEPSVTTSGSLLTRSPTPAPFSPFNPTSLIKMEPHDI
SPIB, sequence (Q01892 whole entry): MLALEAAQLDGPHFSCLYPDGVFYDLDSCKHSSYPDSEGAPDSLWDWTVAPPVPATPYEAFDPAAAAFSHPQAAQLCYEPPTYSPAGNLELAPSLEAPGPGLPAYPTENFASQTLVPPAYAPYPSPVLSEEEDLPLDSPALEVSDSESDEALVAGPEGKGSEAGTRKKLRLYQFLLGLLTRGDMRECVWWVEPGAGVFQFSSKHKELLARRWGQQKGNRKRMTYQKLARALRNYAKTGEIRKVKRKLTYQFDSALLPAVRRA
HSF1, sequence (Q00613 whole entry): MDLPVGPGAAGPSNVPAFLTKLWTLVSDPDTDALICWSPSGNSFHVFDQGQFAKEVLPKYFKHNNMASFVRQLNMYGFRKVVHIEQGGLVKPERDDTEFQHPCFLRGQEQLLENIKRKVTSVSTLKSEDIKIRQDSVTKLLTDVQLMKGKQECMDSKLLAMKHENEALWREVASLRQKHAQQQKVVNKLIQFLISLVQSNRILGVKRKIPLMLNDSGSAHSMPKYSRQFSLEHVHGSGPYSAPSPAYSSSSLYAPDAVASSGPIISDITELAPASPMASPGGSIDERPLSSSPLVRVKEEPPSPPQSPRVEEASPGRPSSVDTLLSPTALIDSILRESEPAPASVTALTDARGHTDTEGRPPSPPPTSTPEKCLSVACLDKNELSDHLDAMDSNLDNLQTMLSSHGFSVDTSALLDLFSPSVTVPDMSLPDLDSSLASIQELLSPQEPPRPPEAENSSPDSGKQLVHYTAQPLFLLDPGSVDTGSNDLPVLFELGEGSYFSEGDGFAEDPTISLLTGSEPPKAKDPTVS

For the sequence AATTCT, the binding signal with FLI1 is 1.4 fold enrichment (6-mer frequency, TF over GST control); with ELK1, 1.22 fold enrichment (6-mer frequency, TF over GST control); with GABPA, 1.38 fold enrichment (6-mer frequency, TF over GST control); with ERG, 1.31 fold enrichment (6-mer frequency, TF over GST control); with ELF1, 1.32 fold enrichment (6-mer frequency, TF over GST control); with EHF, 1.28 fold enrichment (6-mer frequency, TF over GST control). For the same sequence, the binding signal with SPI1 is 1.27 fold enrichment (6-mer frequency, TF over GST control); in the test with SPIB it was 1.39 fold enrichment (6-mer frequency, TF over GST control); with ELK3, 1.38 fold enrichment (6-mer frequency, TF over GST control); with FEV it was 1.29 fold enrichment (6-mer frequency, TF over GST control); with ETV5, 1.28 fold enrichment (6-mer frequency, TF over GST control); with HSF1 it was 2.25 fold enrichment (6-mer frequency, TF over GST control). Moreover, the binding signal was 1.3 fold enrichment (6-mer frequency, TF over GST control) with SPIC; 1.33 fold enrichment (6-mer frequency, TF over GST control) with ELF4; 1.29 fold enrichment (6-mer frequency, TF over GST control) with ELK4; 1.4 fold enrichment (6-mer frequency, TF over GST control) in the test with ETV2; 1.25 fold enrichment (6-mer frequency, TF over GST control) with ELF3; 1.79 fold enrichment (6-mer frequency, TF over GST control) with CRX. Besides, the binding signal in the test with ETV1 was 1.32 fold enrichment (6-mer frequency, TF over GST control).

The record behind these values is article PMC7862700, “An all-to-all approach to the identification of sequence-specific readers for epigenetic DNA modifications on cytosine”.
